Assay results taken from the supplement of paper PMC6555819.

How the values were obtained:
Test in all cases: PBM binding z-score (relative to random genomic background probes); higher = stronger binding; sequences stand for … in GC…GCGATTGACAGCGTAGAATGAAGG
[1] = system: PPARg:RXRa DBDmut IVT, anti-RXR (DBD mutation: RXRa K156A/R161A, NR concentration 270 nM, RXRa partner concentration 90 nM)
In short: (§1)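 Binding z-scores take random background probes as their reference. They come from custom Agilent 4×180K protein-binding microarrays incubated 1 h with ligand-free nuclear receptor dimers, with antibodies against each partner (one per run) detecting binding. Scanned fluorescence was regression-normalized.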

[2] = system: PPARg:RXRa IVT, anti-PPARg (NR concentration 270 nM, RXRa partner concentration 90 nM)
In short: as §1

[3] = system: PPARg DBDmut:RXRa IVT, anti-PPARg (DBD mutation: PPARg1 K132A/R137A, NR concentration 270 nM, RXRa partner concentration 90 nM)
In short: as §1

[4] = system: PPARg DBDmut IVT, anti-PPARg (DBD mutation: PPARg1 K132A/R137A, NR concentration 270 nM)
In short: as §1

[5] = system: PPARg homodimer (NR concentration 180 nM)
In short: as §1

[6] = system: PXR homodimer (NR concentration 270 nM)
In short: as §1

[7] = system: RARa:RXR (NR concentration 270 nM, RXRa partner concentration 90 nM)
In short: as §1

[8] = system: RARa homodimer (NR concentration 270 nM)
In short: as §1

[9] = system: RARb:RXRa (NR concentration 270 nM, RXRa partner concentration 90 nM)
In short: as §1

[10] = system: RARb homodimer (NR concentration 270 nM)
In short: as §1

[11] = system: RARg homodimer (NR concentration 270 nM)
In short: as §1

[12] = system: RXRa DBDmut IVT, anti-RXR (DBD mutation: RXRa K156A/R161A, NR concentration 90 nM)
In short: as §1

[13] = system: RXRa homodimer (NR concentration 180 nM)
In short: as §1

[14] = system: THRa homodimer (NR concentration 90 nM)
In short: as §1

[15] = system: VDR homodimer (NR concentration 270 nM)
In short: as §1

[16] = system: PXR:RXRa (NR concentration 270 nM, RXRa partner concentration 90 nM)
In short: as §1

[17] = system: RARg:RXRa (NR concentration 270 nM, RXRa partner concentration 90 nM)
In short: as §1

[18] = system: THRa:RXRa (NR concentration 90 nM, RXRa partner concentration 90 nM)
In short: as §1

[19] = system: VDR:RXRa (NR concentration 270 nM, RXRa partner concentration 90 nM)
In short: as §1

Sequence | PBM binding z-score [1] | PBM binding z-score [2] | PBM binding z-score [3] | PBM binding z-score [4] | PBM binding z-score [5] | PBM binding z-score [6] | PBM binding z-score [7] | PBM binding z-score [8] | PBM binding z-score [9] | PBM binding z-score [10] | PBM binding z-score [11] | PBM binding z-score [12] | PBM binding z-score [13] | PBM binding z-score [14] | PBM binding z-score [15] | PBM binding z-score [16] | PBM binding z-score [17] | PBM binding z-score [18] | PBM binding z-score [19]
ATACCAAGGTCATCGTGAGGTCGTTGATACTAAC | 2.34 | 4.3 | 2.33 | 1.42 | 4.01 | 5.81 | 6 | 1.56 | 5.36 | 4.72 | 6.27 | 3.76 | 6.49 | 3.91 | 5.41 |  |  |  | 
CCAACTAGGTCACCAGGACAGTGAAGAGGTTGGA | 7.98 | 8.26 |  | 1.95 | 2.72 | 0.124 | 2.69 | 1.44 | 4.36 | 3.74 | 5.37 | 1.24 | 3.51 | 1.89 | 0.883 | 1.52 | 4.53 | 3.37 | 1.99
CGAACTAGGTCACCAGGAAAGTGAAGAGGTTGGA | 8.65 | 8.74 |  | 0.796 | 2.05 | -0.0939 | 2.37 | 0.814 | 4.29 | 3.18 | 5.45 | 1.53 | 3.53 | 1.04 | 0.43 | 1.48 | 4.45 | 2.91 | 1.66
ATATGTCGGTTAGGGTCATTCAGAAAGTAGGGAA | 2.03 | 3.18 |  | 2.25 | 3.91 | 2.06 | 5.07 | 1.86 | 3.32 | 3.22 | 3.09 | 2.46 | 4.81 | 3.4 | 4.14 | 4.88 | 3.91 | 4.36 | 4.56
TCTAGTAGGTCACGGAGGTCACACACGACGGGTA | 7.04 | 8.61 | 4.06 | 4.54 | 5.46 | 7.52 |  | 1.12 |  | 4.79 | 7.88 | 2.43 | 7.26 | 3.15 | 4.8 |  | 7.29 |  | 
CGTCCAAGGTAAGAGAGGTCAGTGAATGCCGAGT | 0.589 | 0.75 | -1.12 | -1.45 | 1.77 | 1.61 | 3.12 | 0.562 |  | 3.65 | 3.04 | 0.742 | 2.46 | 1.13 | 1.93 |  | 2.87 | 2.91 | 
CGAACTAGGTCACCAGGACAGTGGAGAGGTTGGA | 8.2 | 8.98 |  | 4.11 | 2.37 | -0.106 | 2.81 | 0.103 | 4.39 | 3.32 | 5.51 | 1.04 | 3.27 | 1.78 | 0.74 | 1.37 | 4.53 | 3.34 | 1.99
CGAACTAGGTCACCAGGACCGTGAAGAGGTTGGA | 8.24 | 8.31 |  | 0.567 | 1.94 | -0.498 | 2.08 | -0.00105 | 4.08 | 3.25 | 5.18 | 1.08 | 3.5 | 1.07 | 0.39 | 1.19 | 4.44 | 2.89 | 2.4
CGAACTAGATCAAAGGACAGTGAAAGGCGACGTA | 1.68 | 1.44 |  | -0.617 | 0.388 | -0.201 | -0.579 | 0.383 | 0.915 | 0.779 | 0.823 | -0.208 | -0.0824 | -0.506 | 0.0452 | -0.456 | 0.0763 | 0.0238 | -0.333
CAAACTAGGTCACAGAGGTCAAAGTTCGTGCGTA | 8.27 | 8.9 | 4.88 | 5.18 | 6.43 | 12.2 |  | 3.28 | 5.29 | 5.64 | 7.81 | 3.36 |  | 3.18 | 7.28 |  | 7.52 | 4.93 | 8.36
CGAACTAGGTCAAAGGACAGTGAGAGGCGACGTA | 7.99 | 8.52 |  | 1.52 | 1.96 | -0.246 | 2.11 | 0.479 | 3.81 | 3.04 | 4.52 | 1.67 | 3.04 | 0.63 | 0.723 | 0.82 | 3.93 | 2.62 | 1.19
CCTACTGGGTCATTCAGAGGTCATTGATCATATG | 6.17 | 7.04 | 1.98 | 0.698 | 6.37 | 3.7 |  | 1.17 | 4.51 | 5.21 | 5.46 | 2.77 | 5.75 | 2.15 | 4.41 |  |  | 4.32 | 
ATATGTAGGTAAGGGTCATTCAGAAAGTAGGGAA | 5.88 | 6.35 |  | 2.93 | 3.52 | 1.25 | 4.55 | 2.02 | 3.61 | 3.55 | 3.2 | 2.15 | 4.88 | 1.15 | 3.13 | 3.78 | 4.21 | 3.01 | 4.1
CGCACTAGGTCAAAGGACAGTGAAAGGCGACGTA | 7.3 | 8.16 |  | 0.801 | 0.993 | 0.0363 | 2.25 | 0.165 | 3.84 | 3.01 | 4.5 | 1.95 | 2.87 | 0.793 | 0.314 | 1.27 | 4.03 | 2.68 | 1.35
CGAACTAGGTCACCAGGATAGTGAAGAGGTTGGA | 8.36 | 8.68 |  | 2.4 | 2.57 | -0.0879 | 2.59 | 0.146 | 4.2 | 3.4 | 5.43 | 1.26 | 3.14 | 1.45 | 0.463 | 1.4 | 4.23 | 3.3 | 1.93
CGAACTAGGTCACCAGGACATTGAAGAGGTTGGA | 7.89 | 8.55 |  | 0.336 | 1.53 | 0.175 | 2.53 | 0.511 | 4.21 | 3.54 | 5.21 | 1.95 | 3.45 | 2.06 | 1.1 | 1.66 | 4.42 | 3.48 | 
